Consider 12 compounds from PubChem BioAssay.

Several values for one entry are separate records, joined by “and”; a condition that tells them apart may be missing. Equal values may be shown once. For part of these data: Measured potencies and affinities stand elsewhere. Activity calls are given as the source filed them. Unless noted, how the calls were made is not given here.

A short description of experiment [1]: differential killing of epithelial or mesenchymal cells, primary screen, imaging, PC-3E GFP, TEM4-18 mCherry, co-culture (AID 1345086;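 active means compounds killing one labelled cell type while sparing the other, by normalised counts and ratio limits, not self-fluorescent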;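 on all read-outs here: cells exposed to compound for 72 h before imaging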;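 on red/green cell ratio (normalised): normalised mesenchymal count divided by normalised epithelial count so high means epithelial killing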). The settings on record: imaging cell counts, at 1 µM; for red/green cell ratio (normalised): actives lie on both sides.
In experiment [2] the test system is Aerobactin synthetase IucA (Klebsiella pneumoniae hvKP1). Put plainly: Biochemical IucA enzyme inhibition primary screen of the Spectrum library (AID 1346200).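 Further: 100% = wells without compound and 0% = wells lacking enzyme.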 The settings on record: malachite green pyrophosphate, A620, at 8 µM, stronger effect = lower value.
Experiment [3] addresses Mitogen-activated protein kinase 7 (Homo sapiens) (UniProt Q13164). The experiment is described as follows: ERK5 transactivation activators in reporter cells, primary screen, cell-based, HTS (AID 1508626;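 active means luciferase signal above three times the same-plate solvent-only control wells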;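 further: luciferase driven by Gal4-ERK5 fusion binding five Gal4 sites before minimal TATA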). The settings on record: HeLa Gal4-ERK5 transactivation, 18 h, at 5 µM, stronger effect = higher value.
A short description of experiment [4]: sensitizers of A549 cells to miR-34 induction, primary screen, imaging, A549 dox-inducible miR-34, nuclei and caspase counts (AID 1347080;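 active means compounds whose cell count with miR-34 switched on is under 0.7 times the count with it off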). The settings on record: A549 miR-34 inducible, Hoechst nuclei count, 48 h.
Experiment [5] can be described thus: polyglutamine-triggered caspase-3 activation inhibitors, cell-based (AID 1583). The note with it: polyglutamine-induced caspase-3 activation, cell assay; stronger effect = higher value;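 tested at 10 µM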.
Experiment [6] is described as follows: suppressors of polyQ aggregation in yeast, 75Q-TubU reporter (AID 1593). The settings on record: Yeast 75Q polyglutamine aggregation reporter.
The nature of experiment [7]: rescue of polyQ-huntingtin neuronal dysfunction in worms, whole organism, C. elegans mechanosensory neurons, N-terminal huntingtin (AID 1599). The note with it: touch response, stronger effect = higher value.
A short description of experiment [8]: inhibitors of mitochondrial cytochrome c release, biochemical, purified mitochondria (AID 1603).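 Further: mouse liver mitochondria challenged with calcium chloride; signal normalized to the plate average as 100%.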 The note with it: stronger effect = lower value.
Experiment [9] in a line: inhibitors of polyQ protein aggregation (AID 1604). The settings on record: polyglutamine-induced protein aggregation inhibition assay; stronger effect = higher value; tested at 2.5 µM.
Experiment [10] is described as follows: enhancers of glutamate uptake in motor neurons, MN-1 cell line (AID 1612).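 Further: tested at 1 µM final; 0% = mean of DMSO vehicle wells on each plate; positive means more glutamate uptake than control and negative means less.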 The settings on record: MN-1 motor neuron cells, stronger effect = higher value.
Experiment [11] in a line: suppressors of polyglutamine aggregation in yeast, 75Q-TubH (AID 1616). The note with it: S. cerevisiae 75Q-TubH polyglutamine aggregation suppression; stronger effect = higher value.
The nature of experiment [12]: circadian clock period modulators, cell-based, LOPAC library, luminescence reporter (AID 2774).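 Further: values are relative to mean of DMSO wells on each plate.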 The settings on record: circadian reporter cells, at 7 µM, actives lie on both sides.
Experiment [13] can be described thus: hESC survival regulators, cell-based (AID 493140).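 Further: cells exposed to compounds for four days before counting.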 The note with it: human embryonic stem cell survival screen; stronger effect = higher value.
Experiment [14] in a line: liver-stage malaria parasite growth inhibition, primary screen, cell-based, HepG2, luciferase luminescence, HepG2 viability (AID 624349; in the data active means parasite load remaining mostly below about 12%, no sharp cut-off; inactive means mostly above about 10%;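 further: 100% = mean of DMSO negative control wells on the same plate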). The settings on record: P. berghei liver stage in HepG2, luciferase luminescence, concentration not given here; parasite load remaining: stronger effect = lower value; viability: measured here: HepG2 viability without parasites.
The test system of experiment [15] is Hepatitis C virus NS3 helicase. The experiment is described as follows: HCV NS3 helicase inhibitors, primary screen, biochemical, fluorescence polarization, LOPAC1280 library (AID 687035; in the data active means inhibition above about 37%). The settings on record: Purified HCV NS3 helicase, Cy5-dT15 ssDNA binding fluorescence polarization; stronger effect = higher value; concentration not given here. For orientation: Fluorescence polarisation rises when a labelled molecule tumbles more slowly, as on binding a larger partner.

Experiment [16] can be described thus: Cy5 fluorescence quenching or enhancement artefacts, artefact control for HCV NS3 helicase inhibitor project, biochemical, LOPAC1280 (AID 687037). The settings on record: Cy5-DNA-NS3h complex fluorescence interference counterscreen. For orientation: Counterscreens check selectivity or assay interference.
For experiment [17], the system named is Aerobactin synthetase IucA (Klebsiella pneumoniae, hypervirulent). Put plainly: IucA enzyme inhibition, biochemical, LOPAC library, absorbance readout (AID 1346212).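 Further: 100% = no compound wells and 0% = no enzyme wells.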 The note with it: IucA enzyme assay, absorbance (OD) readout; stronger effect = lower value;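 tested at 8 µM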.
The nature of experiment [18]: phospholipid biosynthesis inhibitors in animal cells, primary screen, cell-based, LOPAC library, screen 4 (AID 1347384). The settings on record: phospholipid biosynthesis inhibition screen, at 10 µM.
Experiment [19] can be described thus: viability rescue of complex I mutant cybrids, primary screen, cell-based, galactose medium, ATP luminescence (AID 1645843;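 active means z-score of at least 1.8 in each of two replicates, scored against plate mean and spread of sample wells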;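 further: positive z means more ATP and so rescue of galactose-driven cybrid death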). The settings on record: complex I mutant cybrid cells, 72 h, stronger effect = higher value.
Experiment [20] in a line: survival rescue of mitochondrial mutant cells in low glucose, primary screen, MELAS cybrids, Rieske KO mouse fibroblasts, CellTiter-Glo (AID 1508586;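 active means mean z-score across replicates of 1.96 or higher in either the MELAS or the Rieske mutant cell line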;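 further: z relative to plate mean and SD of compound and empty wells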). (In ATP-based viability assays light output follows the ATP content of the culture.)
[21] abbreviates: measured here: epithelial PC-3E GFP cell survival.
[22] abbreviates: measured here: mesenchymal TEM4-18 mCherry cell survival.
The mark [23] stands for this setting: measured here: relative caspase fold change +Dox/-Dox.
[24] abbreviates: measured here: total cells with miR-34 induction, stronger effect = lower value.
The mark [25] stands for this setting: measured here: total cells without miR-34 induction.
Where [26] appears, read: MELAS cybrid survival, CellTiter-Glo 48 h, stronger effect = higher value.
[27] abbreviates: Rieske KO mouse fibroblast survival, CellTiter-Glo 72 h.

Mitogen-activated protein kinase 7 (Homo sapiens), sequence (Q13164 whole entry, looked up, the tested form may be a part): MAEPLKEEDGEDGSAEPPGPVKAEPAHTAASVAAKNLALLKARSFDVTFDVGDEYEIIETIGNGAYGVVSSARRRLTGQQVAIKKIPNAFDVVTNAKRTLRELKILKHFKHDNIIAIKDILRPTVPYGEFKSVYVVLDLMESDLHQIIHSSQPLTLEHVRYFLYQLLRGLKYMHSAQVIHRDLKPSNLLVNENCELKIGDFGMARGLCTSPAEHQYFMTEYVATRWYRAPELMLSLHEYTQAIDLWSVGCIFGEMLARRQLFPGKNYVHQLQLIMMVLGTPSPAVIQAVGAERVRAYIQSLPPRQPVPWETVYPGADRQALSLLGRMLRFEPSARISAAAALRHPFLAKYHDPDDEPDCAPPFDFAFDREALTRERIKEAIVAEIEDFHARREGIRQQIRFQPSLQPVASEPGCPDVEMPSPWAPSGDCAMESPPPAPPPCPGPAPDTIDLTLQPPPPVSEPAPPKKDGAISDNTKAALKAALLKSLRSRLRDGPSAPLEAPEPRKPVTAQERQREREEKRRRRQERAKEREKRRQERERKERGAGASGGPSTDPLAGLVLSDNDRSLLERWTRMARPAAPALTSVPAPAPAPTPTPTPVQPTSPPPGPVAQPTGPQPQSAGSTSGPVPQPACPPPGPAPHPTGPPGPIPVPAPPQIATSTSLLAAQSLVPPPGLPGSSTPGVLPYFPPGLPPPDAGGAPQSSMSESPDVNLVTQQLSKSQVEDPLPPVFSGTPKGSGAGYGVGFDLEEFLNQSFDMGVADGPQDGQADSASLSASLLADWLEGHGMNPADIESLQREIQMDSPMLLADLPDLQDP

For the compound `C=CCc1ccc(OC)cc1`, the red/green cell ratio (normalised) in experiment [1] was 1.02 (inactive). Besides, the normalised cell number in experiment [1] (setting [21]) is 0.96; in experiment [1] (setting [22]) it was 0.99. Moreover, the activity remaining in [2] was 107% (inactive). In experiment [3], the luciferase signal is 52 AU (inactive).
Turning to `C[C@]12CC[C@H](O)CC1=CCC1C2CC[C@]2(C)C(=O)CC[C@@H]12` (some centres undefined), in experiment [1], the red/green cell ratio (normalised) was 0.71 (inactive). Besides, the figures for the normalised cell number in [1] (setting [21]) and in experiment [1] (setting [22]) were 1.37 and 0.97, respectively. The values for the fold change in [4] (stronger effect = lower value) and in experiment [4] (setting [23]) were 0.933 (inactive) and 1.12, respectively. Moreover, the cell count is 7350 in experiment [4] (setting [24]) and 7880 in experiment [4] (setting [25]).
For `CN1CC(CNC(=O)OCc2ccccc2)CC2c3cccc4c3c(cn4C)CC21` (centres undefined), in experiment [5], the inhibition is -46%. In addition, the score in experiment [6] is 1.1. For the same compound, in [7], the rescue above control turned out to be 11.5. In [8], the cytochrome c release ratio turned out to be 0.97. Moreover, the inhibition of aggregation in experiment [9] stood at 12.2%. Further, in experiment [10], the glutamate uptake change is 5.85%. This compound also showed an aggregation suppression score in [11] of 1.13. Further, the red/green cell ratio (normalised) in experiment [1] was 0.64 (inactive). Besides, the normalised cell number in experiment [1] (setting [21]) was determined as 1.26; in experiment [1] (setting [22]) it was 0.81. In addition, in experiment [2], the activity remaining is 113% (inactive).
`CS(=N)(=O)CC[C@H](N)C(=O)O` (some centres undefined): in experiment [12], the period change is -0.08 h (inactive). In experiment [13], the survival was 9.75 (inactive). Also, the parasite load remaining in [14] was 18.6% (inactive) and 51.3% (inactive). For the same compound, the viability in [14] was 102% and 77.3%. Also, the inhibition in experiment [15] is -3% (inactive). Also, the fluorescence ratio (interference) in experiment [16] is 1 (inactive). Besides, the red/green cell ratio (normalised) in experiment [1] is 0.94 (inactive). The normalised cell number in experiment [1] (setting [21]) amounted to 1.08; in experiment [1] (setting [22]), 1.02. Moreover, the remaining activity in [17] was 115% (inactive). Further, the fold change is 1.04 (inactive) and 0.811 (inactive) in experiment [4] (stronger effect = lower value); 0.701 and 1.11 in experiment [4] (setting [23]). For the same compound, the cell count in [4] (setting [24]) was 10400 and 8780; in experiment [4] (setting [25]), 9920 and 10800. Also, the result in experiment [18] was inactive. Further, the z-score in [19] is 0.45 (inactive).
Turning to `C=C(C)C1Cc2c(ccc3c(=O)c4c(oc23)COc2cc(OC)c(OC)cc2-4)O1` (centres undefined), the red/green cell ratio (normalised) in experiment [1] was 0.91 (inactive). In addition, the normalised cell number in experiment [1] (setting [21]) stood at 0.94; in [1] (setting [22]), 0.86. Also, the activity remaining in [2] was 126% (inactive). In experiment [3], the luciferase signal is 56 AU (inactive).
The like results for `O=C1C=CC(=O)c2ccccc21` were, in that order, 0.81 (inactive), 1.25, 1.02, 105% (inactive) and 388 AU (active).
In the case of `COc1cc2c3cc1Oc1c(OC)c(OC)cc4c1[C@@H](Cc1cccc(c1)Oc1ccc(c(O)c1)C[C@@H]3N(C)CC2)N(C)CC4`, in experiment [14], the parasite load remaining was 114% (inactive) and the viability amounted to 67.7%. In addition, in [1], the red/green cell ratio (normalised) is 1.03 (inactive). This compound also yielded a normalised cell number in experiment [1] (setting [21]) of 0.83. In experiment [1] (setting [22]), this compound had a normalised cell number of 0.86. Moreover, the activity remaining in experiment [2] is 112% (inactive).
On to `CC(=O)O[C@H]1CC[C@@]2(C)C(=CCC3C2CC[C@]2(C)C(=O)CCC32)C1` (some centres undefined), for which, in [14], the parasite load remaining was 162% (inactive) and the viability came out at 84.8%. Moreover, the red/green cell ratio (normalised) in [1] is 0.81 (inactive). In experiment [1] (setting [21]), the normalised cell number came out at 1.28. Further, the normalised cell number in [1] (setting [22]) amounted to 1.04. The activity remaining in experiment [2] was 103% (inactive).
For the compound `C[C@H](N)[C@H](O)c1ccccc1`, the parasite load remaining in experiment [14] was 65.1% (inactive) and 27.2% (inactive). Further, the viability in experiment [14] was 97.7% and 73%. Also, the red/green cell ratio (normalised) in [1] is 1.19 (inactive). In addition, the normalised cell number in experiment [1] (setting [21]) was found to be 0.91; in experiment [1] (setting [22]), 1.08. Moreover, the fold change in experiment [4] (stronger effect = lower value) is 0.856 (inactive) and 0.884 (inactive); in [4] (setting [23]) it was 0.745 and 1.02. Moreover, the cell count is 11600 and 9670 in [4] (setting [24]); 13500 and 10900 in experiment [4] (setting [25]). The z-score in [20] (setting [26]) was -0.606 (inactive); in experiment [20] (setting [27]), -1.57; in experiment [19], -0.235 (inactive).
Consider `COc1cc2c(cc1O)CC1c3c(cc(O)c(OC)c3-2)CCN1C` (centres undefined), for which the survival in experiment [13] is 4.08 (inactive). Moreover, in experiment [14], the parasite load remaining was 73.5% (inactive) and the viability stood at 80.3%. Besides, the red/green cell ratio (normalised) in experiment [1] was 0.97 (inactive). The normalised cell number in experiment [1] (setting [21]) was found to be 1.11. Also, in experiment [1] (setting [22]), the normalised cell number turned out to be 1.07. Further, in [2], the activity remaining was 119% (inactive).
On to `C=C/C=C\CC1=C[C@@H](OC(=O)[C@@H]2[C@@H](C=C(C)C)C2(C)C)CC1=O`, for which the red/green cell ratio (normalised) in experiment [1] is 0.66 (inactive). Also, the normalised cell number stood at 1.35 in experiment [1] (setting [21]) and 0.89 in experiment [1] (setting [22]). The fold change in experiment [4] (stronger effect = lower value) was 0.949 (inactive); in experiment [4] (setting [23]), 1.14. In addition, the cell count was 8080 in [4] (setting [24]) and 8520 in [4] (setting [25]).
With `CC(C)(N)Cc1ccccc1`, the parasite load remaining in [14] is 7.56% (inactive). In addition, the viability in experiment [14] turned out to be 113%. In addition, the red/green cell ratio (normalised) in experiment [1] was 0.91 (inactive). Moreover, the values for the normalised cell number in experiment [1] (setting [21]) and in [1] (setting [22]) were 1.06 and 0.97, respectively. Further, the results for the fold change in experiment [4] (stronger effect = lower value) and in [4] (setting [23]) were 0.89 (inactive) and 4.46, respectively. Moreover, the cell count is 11900 in experiment [4] (setting [24]) and 13300 in experiment [4] (setting [25]). In addition, the z-score is -0.229 (inactive) in experiment [20] (setting [26]) and -0.552 in experiment [20] (setting [27]). Also, in experiment [3], the luciferase signal is 64 AU (inactive).

Broadly, the inhibition is the change of the read-out against control, counted positive when it falls. Broadly, the viability is a read-out of living cells in per cent, often relative to untreated cells. One may read the remaining activity as the signal under treatment as a percentage of the control signal.
